According to PubChem BioAssay AID1159580 (chemical genetic matrix, 2015):
Screen size: about 5,500 compounds; about 2,000 (36%) were called active. Inconclusive results (about 18%) are left out. Rule as the data show it: active = normalized growth mostly below about 0.91 (no sharp cut-off); inconclusive = no clear call, values can overlap the other calls; inactive = mostly above about 0.92. Some of the results follow.

Test: chemical genetic growth profiling, strain panel (AID 1159580);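 also: tested at 20 µM; growth read once vehicle control cultures reached saturation at 30 °C; 1 = growth at the plate median or of vehicle wells; lower values mean less growth of the strain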
Conditions: growth OD

Measured: normalized growth

COc1cc(NC(C)CCCN)c2ncccc2c1 (configuration not stated)
inactive: S. cerevisiae deletion strains, locus YJR075W, strain HOC1, active compounds read low 1 | S. cerevisiae deletion strains, locus YKL009W, strain mrt4, active compounds read low 1.02 | S. cerevisiae deletion strains, locus YKL068W, active compounds read low 1.01 | S. cerevisiae deletion strains, locus YKL085W, strain MDH1 (second series), active compounds read low 1 | S. cerevisiae deletion strains, locus YKL085W, strain MDH1, active compounds read low 1 | S. cerevisiae deletion strains, locus YKL160W, strain elf1, active compounds read low 0.942 | S. cerevisiae deletion strains, locus YKL190W, strain CNB1, active compounds read low 1 | S. cerevisiae deletion strains, locus YKR001C, strain vps1, active compounds read low 1.01 | S. cerevisiae deletion strains, locus YKR026C, strain gcn3, active compounds read low 1.01 | S. cerevisiae deletion strains, locus YKR091W, strain srl3, active compounds read low 0.999 | S. cerevisiae deletion strains, locus YLL001W, strain dnm1, active compounds read low 0.965 | S. cerevisiae deletion strains, locus YLL026W, active compounds read low 0.998 | S. cerevisiae deletion strains, locus YLL041C, strain sdh2, active compounds read low 1 | S. cerevisiae deletion strains, locus YLR027C, strain aat2, active compounds read low 0.997 | S. cerevisiae deletion strains, locus YLR039C, strain RIC1, active compounds read low 1.03 | S. cerevisiae deletion strains, locus YLR058C, strain SHM2, active compounds read low 1.01 | S. cerevisiae deletion strains, locus YLR102C, strain apc9, active compounds read low 1.01 | S. cerevisiae deletion strains, locus YLR113W, strain HOG1, active compounds read low 1.06 | S. cerevisiae deletion strains, locus YLR221C, strain rsa3, active compounds read low 1.01 | S. cerevisiae deletion strains, locus YLR258W, strain gsy2, active compounds read low 1.04 | S. cerevisiae deletion strains, locus YLR262C, strain YPT6 (second series), active compounds read low 0.956 | S. cerevisiae deletion strains, locus YLR262C, strain YPT6, active compounds read low 1.05 | S. cerevisiae deletion strains, locus YLR268W, strain sec22, active compounds read low 1.02 | S. cerevisiae deletion strains, locus YLR320W, strain mms22, active compounds read low 0.987 | S. cerevisiae deletion strains, locus YLR330W, strain CHS5, active compounds read low 1 | S. cerevisiae deletion strains, locus YLR342W, strain FKS1 (second series), active compounds read low 0.947 | S. cerevisiae deletion strains, locus YLR342W, strain FKS1, active compounds read low 0.991 | S. cerevisiae deletion strains, locus YLR357W, strain rsc2, active compounds read low 0.991 | S. cerevisiae deletion strains, locus YLR370C, strain arc18, active compounds read low 1.02 | S. cerevisiae deletion strains, locus YLR371W, strain rom2, active compounds read low 1.01 | S. cerevisiae deletion strains, locus YLR384C, strain iki3, active compounds read low 1.02 | S. cerevisiae deletion strains, locus YLR418C, strain cdc73, active compounds read low 0.988 | S. cerevisiae deletion strains, locus YML016C, strain PPZ1, active compounds read low 1.01 | S. cerevisiae deletion strains, locus YML032C, strain rad52, active compounds read low 1.01 | S. cerevisiae deletion strains, locus YML120C, strain ndi1, active compounds read low 0.995 | S. cerevisiae deletion strains, locus YML124C, strain tub3, active compounds read low 1.01 | S. cerevisiae deletion strains, locus YMR058W, strain fet3, active compounds read low 0.999 | S. cerevisiae deletion strains, locus YMR078C, strain ctf18, active compounds read low 0.997 | S. cerevisiae deletion strains, locus YMR125W, strain sto1, active compounds read low 0.951 | S. cerevisiae deletion strains, locus YMR129W, active compounds read low 1.01 | S. cerevisiae deletion strains, locus YMR205C, strain PFK2, active compounds read low 0.962 | S. cerevisiae deletion strains, locus YMR223W, strain ubp8, active compounds read low 0.991 | S. cerevisiae deletion strains, locus YMR231W, strain pep5, active compounds read low 1.01 | S. cerevisiae deletion strains, locus YMR263W, strain SAP30, active compounds read low 1 | S. cerevisiae deletion strains, locus YMR307W, strain GAS1, active compounds read low 0.951 | S. cerevisiae deletion strains, locus YNL067W, strain RPL9B, active compounds read low 1.01 | S. cerevisiae deletion strains, locus YNL071W, strain lat1, active compounds read low 1.01 | S. cerevisiae deletion strains, locus YNL128W, strain TEP1, active compounds read low 1 | S. cerevisiae deletion strains, locus YNL153C, strain GIM3, active compounds read low 1.01 | S. cerevisiae deletion strains, locus YNL183C, strain NPR1, active compounds read low 0.972 | S. cerevisiae deletion strains, locus YNL209W, strain ssb2, active compounds read low 1 | S. cerevisiae deletion strains, locus YNL233W, strain BNI4, active compounds read low 1 | S. cerevisiae deletion strains, locus YNL248C, strain rpa49, active compounds read low 0.938 | S. cerevisiae deletion strains, locus YNL250W, strain rad50, active compounds read low 1.02 | S. cerevisiae deletion strains, locus YNL271C, strain bni1, active compounds read low 1.02 | S. cerevisiae deletion strains, locus YNL298W, strain CLA4, active compounds read low 1.02 | S. cerevisiae deletion strains, locus YNL307C, strain MCK1, active compounds read low 1 | S. cerevisiae deletion strains, locus YNL322C, strain KRE1 (second series), active compounds read low 1 | S. cerevisiae deletion strains, locus YNL322C, strain KRE1, active compounds read low 1 | S. cerevisiae deletion strains, locus YNR049C, strain mso1, active compounds read low 1 | S. cerevisiae deletion strains, locus YNR052C, strain pop2, active compounds read low 1.02 | S. cerevisiae deletion strains, locus YOL006C, strain TOP1, active compounds read low 1.03 | S. cerevisiae deletion strains, locus YOL012C, strain htz1 1 | S. cerevisiae deletion strains, locus YOL147C, strain pex11, active compounds read low 1.02 | S. cerevisiae deletion strains, locus YOR001W, strain rrp6, active compounds read low 1.02 | S. cerevisiae deletion strains, locus YOR061W, strain CKA2, active compounds read low 1 | S. cerevisiae deletion strains, locus YOR069W, strain VPS5, active compounds read low 1.01 | S. cerevisiae deletion strains, locus YOR070C, strain gyp1, active compounds read low 1.02 | S. cerevisiae deletion strains, locus YOR080W, strain dia2, active compounds read low 1.01 | S. cerevisiae deletion strains, locus YOR083W, strain WHI5, active compounds read low 0.958 | S. cerevisiae deletion strains, locus YOR106W, strain vam3, active compounds read low 0.959 | S. cerevisiae deletion strains, locus YOR136W, strain idh2, active compounds read low 1.01 | S. cerevisiae deletion strains, locus YOR144C, strain elg1, active compounds read low 1.01 | S. cerevisiae deletion strains, locus YOR184W, strain ser1, active compounds read low 1.04 | S. cerevisiae deletion strains, locus YOR231W, strain MKK1, active compounds read low 1 | S. cerevisiae deletion strains, locus YOR265W, strain rbl2, active compounds read low 1.02 | S. cerevisiae deletion strains, locus YOR270C, strain vph1, active compounds read low 1.05 | S. cerevisiae deletion strains, locus YOR290C, strain snf2, active compounds read low 0.997 | S. cerevisiae deletion strains, locus YOR316C, strain cot1, active compounds read low 1.01 | S. cerevisiae deletion strains, locus YPL051W, strain arl3, active compounds read low 0.982 | S. cerevisiae deletion strains, locus YPL055C, strain LGE1, active compounds read low 1 | S. cerevisiae deletion strains, locus YPL078C, strain atp4, active compounds read low 0.96 | S. cerevisiae deletion strains, locus YPL106C, strain sse1, active compounds read low 1 | S. cerevisiae deletion strains, locus YPL240C, strain hsp82, active compounds read low 1.01 | S. cerevisiae deletion strains, locus YPL241C, strain CIN2, active compounds read low 1 | S. cerevisiae deletion strains, locus YPL256C, strain CLN2, active compounds read low 1.07 | S. cerevisiae deletion strains, locus YPR119W, strain clb2, active compounds read low 1.01 | S. cerevisiae deletion strains, locus YPR141C, strain kar3, active compounds read low 1.01 | S. cerevisiae deletion strains, locus YPR163C, strain tif3, active compounds read low 1.01 | S. cerevisiae deletion strains, locus YPR167C, strain met16, active compounds read low 1.02 | S. cerevisiae deletion strains, strain wtn01, active compounds read low 1.02 | S. cerevisiae strains, strain wild type, active compounds read low 1
